Among the data in ChEMBL document CHEMBL1961873, “Compounds: GSK PKIS; Assays: Nanosyn kinase panel” (2012) are inhibition values, retold here.

For assay [1], the target named is T1, Serine/threonine-protein kinase D2 (Homo sapiens) (UniProt Q9BZL6).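 Also: mean value of PRKD2 inhibition, from the GSK PKIS screening panel.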
T1 sequence (whole entry): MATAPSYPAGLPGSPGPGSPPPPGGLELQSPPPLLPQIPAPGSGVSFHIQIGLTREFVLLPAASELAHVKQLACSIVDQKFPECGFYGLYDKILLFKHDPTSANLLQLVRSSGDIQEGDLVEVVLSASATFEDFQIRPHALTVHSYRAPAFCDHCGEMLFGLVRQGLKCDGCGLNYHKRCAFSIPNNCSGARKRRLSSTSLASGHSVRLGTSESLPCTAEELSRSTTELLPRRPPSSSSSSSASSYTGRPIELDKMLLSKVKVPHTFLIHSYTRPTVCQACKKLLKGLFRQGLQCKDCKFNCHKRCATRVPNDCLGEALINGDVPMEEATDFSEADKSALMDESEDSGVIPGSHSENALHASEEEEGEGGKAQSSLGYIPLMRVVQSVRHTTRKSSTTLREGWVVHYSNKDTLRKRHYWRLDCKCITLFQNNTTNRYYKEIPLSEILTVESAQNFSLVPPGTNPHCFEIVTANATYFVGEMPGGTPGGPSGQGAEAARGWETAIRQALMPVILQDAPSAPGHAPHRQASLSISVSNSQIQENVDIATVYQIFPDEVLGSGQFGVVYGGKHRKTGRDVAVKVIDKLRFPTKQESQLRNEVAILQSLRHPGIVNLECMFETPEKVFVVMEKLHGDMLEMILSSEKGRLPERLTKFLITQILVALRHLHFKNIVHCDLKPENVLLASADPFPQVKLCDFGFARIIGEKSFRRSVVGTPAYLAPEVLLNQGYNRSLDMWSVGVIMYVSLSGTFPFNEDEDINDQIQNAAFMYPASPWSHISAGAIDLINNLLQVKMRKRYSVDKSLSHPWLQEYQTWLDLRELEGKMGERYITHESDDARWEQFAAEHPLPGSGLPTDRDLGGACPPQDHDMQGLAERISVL
To be noted: at 1 µM.

In assay [2] the target is T2, Serine/threonine-protein kinase D3 (Homo sapiens) (UniProt O94806).
T2 sequence (whole entry): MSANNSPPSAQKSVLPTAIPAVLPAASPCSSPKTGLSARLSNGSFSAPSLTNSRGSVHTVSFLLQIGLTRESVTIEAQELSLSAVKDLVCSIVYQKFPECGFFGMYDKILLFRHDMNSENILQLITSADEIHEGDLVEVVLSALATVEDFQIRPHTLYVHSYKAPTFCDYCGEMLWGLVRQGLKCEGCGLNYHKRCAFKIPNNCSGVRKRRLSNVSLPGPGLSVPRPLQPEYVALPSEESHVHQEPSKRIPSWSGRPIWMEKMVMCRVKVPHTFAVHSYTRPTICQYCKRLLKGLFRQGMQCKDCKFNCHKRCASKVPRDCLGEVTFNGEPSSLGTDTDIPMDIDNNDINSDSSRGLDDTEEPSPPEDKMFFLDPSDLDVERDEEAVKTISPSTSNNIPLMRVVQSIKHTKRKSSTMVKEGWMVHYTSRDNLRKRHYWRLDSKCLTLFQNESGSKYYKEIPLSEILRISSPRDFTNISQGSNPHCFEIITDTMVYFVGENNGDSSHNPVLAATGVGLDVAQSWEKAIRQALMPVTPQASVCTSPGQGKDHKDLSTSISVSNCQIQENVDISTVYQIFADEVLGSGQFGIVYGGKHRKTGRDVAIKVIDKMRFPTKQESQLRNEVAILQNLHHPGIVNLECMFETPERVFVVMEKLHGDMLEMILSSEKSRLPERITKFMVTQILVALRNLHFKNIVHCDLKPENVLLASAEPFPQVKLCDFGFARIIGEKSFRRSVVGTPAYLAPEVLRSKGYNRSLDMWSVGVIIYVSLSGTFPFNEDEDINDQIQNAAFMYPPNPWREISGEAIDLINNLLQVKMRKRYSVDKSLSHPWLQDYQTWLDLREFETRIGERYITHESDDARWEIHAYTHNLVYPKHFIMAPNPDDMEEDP
To be noted: at 0.1 µM.

Assay [3] addresses T2, Serine/threonine-protein kinase D3 (Homo sapiens). To be noted: at 1 µM.
The target of assay [4] is T3, cGMP-dependent protein kinase 1 (Homo sapiens) (UniProt Q13976).
T3 sequence (whole entry): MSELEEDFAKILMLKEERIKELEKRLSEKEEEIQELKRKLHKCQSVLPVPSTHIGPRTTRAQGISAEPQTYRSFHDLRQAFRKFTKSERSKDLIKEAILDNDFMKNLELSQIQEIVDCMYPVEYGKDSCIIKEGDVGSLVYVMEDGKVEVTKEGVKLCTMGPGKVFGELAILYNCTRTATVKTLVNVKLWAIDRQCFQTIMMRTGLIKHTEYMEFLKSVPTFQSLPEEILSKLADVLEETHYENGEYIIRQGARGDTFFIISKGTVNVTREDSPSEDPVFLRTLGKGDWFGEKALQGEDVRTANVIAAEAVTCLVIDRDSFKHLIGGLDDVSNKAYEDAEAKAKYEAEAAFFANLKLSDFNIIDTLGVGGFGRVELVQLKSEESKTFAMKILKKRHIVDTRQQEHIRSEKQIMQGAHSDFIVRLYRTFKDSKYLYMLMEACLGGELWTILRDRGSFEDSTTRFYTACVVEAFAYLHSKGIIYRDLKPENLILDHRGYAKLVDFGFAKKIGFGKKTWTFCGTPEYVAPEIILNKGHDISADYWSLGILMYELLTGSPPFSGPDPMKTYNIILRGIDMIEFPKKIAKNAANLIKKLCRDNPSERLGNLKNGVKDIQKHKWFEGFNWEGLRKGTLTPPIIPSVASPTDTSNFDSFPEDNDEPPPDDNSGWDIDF
To be noted: at 0.1 µM.

For assay [5], the target named is T3, cGMP-dependent protein kinase 1 (Homo sapiens). To be noted: at 1 µM.
Assay [6] deals with T4, cGMP-dependent protein kinase 2 (Homo sapiens) (UniProt Q13237).
T4 sequence (whole entry): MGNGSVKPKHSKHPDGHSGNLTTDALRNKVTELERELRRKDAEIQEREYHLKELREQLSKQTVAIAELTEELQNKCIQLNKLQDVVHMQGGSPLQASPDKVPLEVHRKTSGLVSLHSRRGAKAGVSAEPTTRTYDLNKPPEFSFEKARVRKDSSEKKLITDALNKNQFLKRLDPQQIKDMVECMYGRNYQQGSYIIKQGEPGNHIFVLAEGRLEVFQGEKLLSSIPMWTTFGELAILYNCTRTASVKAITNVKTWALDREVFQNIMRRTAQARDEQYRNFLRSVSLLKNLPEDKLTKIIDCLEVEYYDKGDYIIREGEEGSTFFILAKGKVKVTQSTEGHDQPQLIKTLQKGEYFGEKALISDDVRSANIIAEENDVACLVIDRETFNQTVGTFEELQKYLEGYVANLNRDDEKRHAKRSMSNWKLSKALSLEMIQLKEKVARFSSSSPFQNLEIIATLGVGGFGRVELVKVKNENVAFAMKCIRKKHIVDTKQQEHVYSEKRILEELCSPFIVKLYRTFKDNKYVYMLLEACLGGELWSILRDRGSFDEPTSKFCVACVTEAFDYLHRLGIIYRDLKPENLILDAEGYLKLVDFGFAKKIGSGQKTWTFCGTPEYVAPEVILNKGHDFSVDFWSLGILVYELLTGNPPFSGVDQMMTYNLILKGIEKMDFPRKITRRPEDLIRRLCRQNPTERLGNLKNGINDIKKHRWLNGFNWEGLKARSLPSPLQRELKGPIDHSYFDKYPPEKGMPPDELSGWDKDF
To be noted: at 0.1 µM.

The target of assay [7] is T4, cGMP-dependent protein kinase 2 (Homo sapiens). To be noted: at 1 µM.
Assay [8] has as its target T5, cAMP-dependent protein kinase catalytic subunit PRKX (Homo sapiens) (UniProt P51817).
T5 sequence (whole entry): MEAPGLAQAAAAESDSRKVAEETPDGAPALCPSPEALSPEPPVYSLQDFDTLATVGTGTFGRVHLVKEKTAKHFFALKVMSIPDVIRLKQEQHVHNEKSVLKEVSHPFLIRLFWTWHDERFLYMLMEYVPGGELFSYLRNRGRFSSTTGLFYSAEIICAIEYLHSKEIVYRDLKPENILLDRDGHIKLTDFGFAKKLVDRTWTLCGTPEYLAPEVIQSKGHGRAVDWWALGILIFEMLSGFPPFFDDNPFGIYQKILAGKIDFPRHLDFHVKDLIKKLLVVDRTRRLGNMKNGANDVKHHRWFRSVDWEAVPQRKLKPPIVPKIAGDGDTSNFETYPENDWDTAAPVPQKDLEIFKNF
To be noted: at 0.1 µM.

The target of assay [9] is T5, cAMP-dependent protein kinase catalytic subunit PRKX (Homo sapiens). To be noted: at 1 µM.
The target in assay [10] is Rho-associated protein kinase 1 (Homo sapiens) (UniProt Q13464). To be noted: at 0.1 µM.
Sequence of Rho-associated protein kinase 1 (Homo sapiens) (Q13464 2-1354 limits assumed): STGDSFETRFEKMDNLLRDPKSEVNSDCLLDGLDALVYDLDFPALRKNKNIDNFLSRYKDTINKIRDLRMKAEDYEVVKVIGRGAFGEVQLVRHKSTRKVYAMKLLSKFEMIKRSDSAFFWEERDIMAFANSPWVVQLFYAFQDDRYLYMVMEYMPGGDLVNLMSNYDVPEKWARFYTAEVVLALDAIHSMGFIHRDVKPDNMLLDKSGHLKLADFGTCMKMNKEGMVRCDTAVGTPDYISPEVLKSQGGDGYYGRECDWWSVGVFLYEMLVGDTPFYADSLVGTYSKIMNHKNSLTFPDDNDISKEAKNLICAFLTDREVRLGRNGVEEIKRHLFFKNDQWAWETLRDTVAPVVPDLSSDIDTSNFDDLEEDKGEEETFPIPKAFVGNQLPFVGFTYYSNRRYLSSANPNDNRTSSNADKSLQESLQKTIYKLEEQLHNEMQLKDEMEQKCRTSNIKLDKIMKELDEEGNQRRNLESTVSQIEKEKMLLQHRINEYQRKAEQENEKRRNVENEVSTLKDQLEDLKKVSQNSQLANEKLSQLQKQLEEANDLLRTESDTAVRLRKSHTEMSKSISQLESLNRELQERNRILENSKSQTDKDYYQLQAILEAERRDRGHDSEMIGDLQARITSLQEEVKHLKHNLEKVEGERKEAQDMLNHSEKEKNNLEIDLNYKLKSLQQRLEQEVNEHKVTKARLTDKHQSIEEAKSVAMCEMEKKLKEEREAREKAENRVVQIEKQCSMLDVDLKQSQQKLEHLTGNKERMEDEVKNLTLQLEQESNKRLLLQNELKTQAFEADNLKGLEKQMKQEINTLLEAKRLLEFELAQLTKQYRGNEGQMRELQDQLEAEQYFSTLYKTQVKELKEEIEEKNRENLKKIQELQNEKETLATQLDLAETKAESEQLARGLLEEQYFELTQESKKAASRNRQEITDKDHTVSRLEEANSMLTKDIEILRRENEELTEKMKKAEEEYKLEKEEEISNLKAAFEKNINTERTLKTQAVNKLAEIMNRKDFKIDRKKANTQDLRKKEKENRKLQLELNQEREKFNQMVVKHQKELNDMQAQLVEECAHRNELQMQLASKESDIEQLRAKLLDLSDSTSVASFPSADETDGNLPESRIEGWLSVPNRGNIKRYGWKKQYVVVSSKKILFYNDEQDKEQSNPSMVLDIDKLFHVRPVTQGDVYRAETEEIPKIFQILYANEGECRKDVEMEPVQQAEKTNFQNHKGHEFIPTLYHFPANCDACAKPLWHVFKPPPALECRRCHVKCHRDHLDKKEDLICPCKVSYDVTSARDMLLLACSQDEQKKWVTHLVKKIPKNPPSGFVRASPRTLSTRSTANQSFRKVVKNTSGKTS
The target is the same in assay [11]. To be noted: at 1 µM.
Assay [12] has as its target Rho-associated protein kinase 2 (Homo sapiens) (UniProt O75116). To be noted: at 0.1 µM.
Assay [13] shares this target. To be noted: at 1 µM.
Assay [14] concerns the target Ribosomal protein S6 kinase alpha-1 (Homo sapiens) (UniProt Q15418). To be noted: at 0.1 µM.
For assay [15] the target is unchanged. To be noted: at 1 µM.
Assay [16] has as its target Ribosomal protein S6 kinase alpha-3 (Homo sapiens) (UniProt P51812). To be noted: at 0.1 µM.
Assay [17] shares this target. To be noted: at 1 µM.
The target in assay [18] is Ribosomal protein S6 kinase alpha-2 (Homo sapiens) (UniProt Q15349). To be noted: at 0.1 µM.
Sequence of Ribosomal protein S6 kinase alpha-2 (Homo sapiens) (Q15349 whole entry): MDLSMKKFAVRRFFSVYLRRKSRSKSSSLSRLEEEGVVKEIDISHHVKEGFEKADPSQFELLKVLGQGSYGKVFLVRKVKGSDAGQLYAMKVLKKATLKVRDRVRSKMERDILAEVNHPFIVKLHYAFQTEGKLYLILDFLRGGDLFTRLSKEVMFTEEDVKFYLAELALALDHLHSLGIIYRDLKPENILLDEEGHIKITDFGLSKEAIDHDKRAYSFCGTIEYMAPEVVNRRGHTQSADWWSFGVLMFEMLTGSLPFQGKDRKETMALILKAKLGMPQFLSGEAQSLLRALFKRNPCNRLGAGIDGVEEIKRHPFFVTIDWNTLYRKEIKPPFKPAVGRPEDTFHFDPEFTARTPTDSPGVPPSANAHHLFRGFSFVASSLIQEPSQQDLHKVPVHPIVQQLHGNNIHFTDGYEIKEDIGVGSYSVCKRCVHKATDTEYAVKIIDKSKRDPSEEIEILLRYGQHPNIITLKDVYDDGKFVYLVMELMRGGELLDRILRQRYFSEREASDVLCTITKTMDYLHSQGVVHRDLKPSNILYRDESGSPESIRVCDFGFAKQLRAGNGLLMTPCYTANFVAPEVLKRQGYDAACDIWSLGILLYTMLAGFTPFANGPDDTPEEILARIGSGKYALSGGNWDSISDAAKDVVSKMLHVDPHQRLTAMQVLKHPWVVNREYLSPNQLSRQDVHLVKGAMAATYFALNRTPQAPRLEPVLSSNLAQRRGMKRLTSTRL
Assay [19] has the same target. To be noted: at 1 µM.
Assay [20] concerns the target Ribosomal protein S6 kinase alpha-6 (Homo sapiens) (UniProt Q9UK32). To be noted: at 0.1 µM.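 Also: reported value is the mean inhibition of RSK4, from the GSK PKIS kinase inhibitor screen.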

Sequence of Ribosomal protein S6 kinase alpha-1 (Homo sapiens) (Q15418 whole entry): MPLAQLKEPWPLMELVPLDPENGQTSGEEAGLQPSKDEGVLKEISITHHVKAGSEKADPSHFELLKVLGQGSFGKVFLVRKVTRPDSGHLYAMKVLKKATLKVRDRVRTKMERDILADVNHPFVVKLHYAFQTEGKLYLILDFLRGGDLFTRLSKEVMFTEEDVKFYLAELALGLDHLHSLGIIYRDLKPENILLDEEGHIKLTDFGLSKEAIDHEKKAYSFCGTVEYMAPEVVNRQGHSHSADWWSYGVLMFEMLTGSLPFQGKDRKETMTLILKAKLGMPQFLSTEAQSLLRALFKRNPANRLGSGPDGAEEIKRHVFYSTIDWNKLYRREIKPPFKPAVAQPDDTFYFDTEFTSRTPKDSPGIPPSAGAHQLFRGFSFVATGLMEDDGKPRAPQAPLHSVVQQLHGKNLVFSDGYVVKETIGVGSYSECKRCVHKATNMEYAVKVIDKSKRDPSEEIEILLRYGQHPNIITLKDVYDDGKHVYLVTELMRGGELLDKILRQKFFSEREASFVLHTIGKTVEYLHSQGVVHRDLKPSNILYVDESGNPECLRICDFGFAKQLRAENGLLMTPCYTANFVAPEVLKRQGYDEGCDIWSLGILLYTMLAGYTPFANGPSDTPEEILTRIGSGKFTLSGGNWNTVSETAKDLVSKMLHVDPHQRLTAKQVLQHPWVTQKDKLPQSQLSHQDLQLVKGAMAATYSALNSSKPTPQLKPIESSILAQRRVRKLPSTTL
Sequence of Ribosomal protein S6 kinase alpha-3 (Homo sapiens) (P51812 whole entry): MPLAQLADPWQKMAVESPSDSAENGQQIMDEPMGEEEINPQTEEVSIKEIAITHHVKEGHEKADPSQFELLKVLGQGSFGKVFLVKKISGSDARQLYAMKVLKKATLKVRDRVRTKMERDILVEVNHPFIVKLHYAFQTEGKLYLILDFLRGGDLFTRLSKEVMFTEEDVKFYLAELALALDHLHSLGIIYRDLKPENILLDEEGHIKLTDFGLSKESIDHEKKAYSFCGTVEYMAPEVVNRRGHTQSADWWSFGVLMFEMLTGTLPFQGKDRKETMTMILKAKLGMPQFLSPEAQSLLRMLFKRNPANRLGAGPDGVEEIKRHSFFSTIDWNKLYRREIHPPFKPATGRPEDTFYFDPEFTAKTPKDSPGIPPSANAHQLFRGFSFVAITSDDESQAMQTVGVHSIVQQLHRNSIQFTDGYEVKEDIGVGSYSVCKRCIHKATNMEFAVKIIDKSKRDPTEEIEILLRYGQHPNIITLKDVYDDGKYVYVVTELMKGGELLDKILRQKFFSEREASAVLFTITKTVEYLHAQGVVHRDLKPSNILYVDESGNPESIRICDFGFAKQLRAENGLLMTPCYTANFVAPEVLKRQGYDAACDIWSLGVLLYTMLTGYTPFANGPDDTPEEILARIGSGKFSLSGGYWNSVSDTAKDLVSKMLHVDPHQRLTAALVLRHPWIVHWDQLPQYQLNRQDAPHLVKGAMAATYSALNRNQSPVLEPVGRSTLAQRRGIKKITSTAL
Sequence of Ribosomal protein S6 kinase alpha-6 (Homo sapiens) (Q9UK32 whole entry): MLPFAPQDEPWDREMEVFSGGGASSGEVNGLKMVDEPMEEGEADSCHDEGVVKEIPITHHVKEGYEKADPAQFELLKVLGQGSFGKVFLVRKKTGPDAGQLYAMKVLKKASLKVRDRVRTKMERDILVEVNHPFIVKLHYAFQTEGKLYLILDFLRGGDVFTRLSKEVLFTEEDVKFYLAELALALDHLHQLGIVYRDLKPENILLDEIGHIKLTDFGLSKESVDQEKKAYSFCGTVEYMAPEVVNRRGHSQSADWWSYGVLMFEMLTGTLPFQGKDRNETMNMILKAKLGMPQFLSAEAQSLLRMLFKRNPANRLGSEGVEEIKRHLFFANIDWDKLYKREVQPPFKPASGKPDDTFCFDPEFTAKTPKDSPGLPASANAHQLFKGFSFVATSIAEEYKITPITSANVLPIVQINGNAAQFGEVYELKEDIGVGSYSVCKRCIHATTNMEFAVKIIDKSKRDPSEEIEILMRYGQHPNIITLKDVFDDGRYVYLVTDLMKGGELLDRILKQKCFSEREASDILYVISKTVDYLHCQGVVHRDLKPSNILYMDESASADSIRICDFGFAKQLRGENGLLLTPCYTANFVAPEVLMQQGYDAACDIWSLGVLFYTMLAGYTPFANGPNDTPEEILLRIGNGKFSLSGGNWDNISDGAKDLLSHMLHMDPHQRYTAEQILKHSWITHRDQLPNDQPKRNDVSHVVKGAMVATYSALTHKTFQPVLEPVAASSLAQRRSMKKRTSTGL

As to `Cc1cc(O)cc(C)c1/C=C/c1cncc(C(=O)N(C)C)c1`, the inhibition (in general, the relative decrease from the control value, in per cent) in assay [1] came to 2.05%; in assay [2], 6.37%; in [3] it was 3%; in [4], 2.65%; in assay [5], 3.73%; in assay [6], 1.74%. Moreover, the inhibition is 3.78% in assay [7]; 1.77% in [8]; 0.5% in assay [9]; 0.55% in [10]; 1.38% in assay [11]; 1.81% in [12]. Further, the inhibition in assay [13] came out at 3.8%; in [14], 1.88%; in assay [15], 3.54%; in assay [16] it was 1.25%; in assay [17], 2.65%; in assay [18] it was 0.28%. Moreover, the figures for the inhibition in assay [19] and in [20] were 2.22% and 1.12%, respectively.
As to `NC(=O)c1sc(-n2cnc3ccccc32)cc1OCc1ccccc1Br`, the inhibition in assay [1] is 6.86%; in assay [2], 5.8%; in [3], 8.54%; in assay [4], 3.41%; in assay [5], 5.69%; in [6], 3.61%. The inhibition in [7] came out at 5.73%; in [8] it was 3.19%; in assay [9], 5.64%; in assay [10], 2.06%; in [11], 3.15%; in [12], 2.13%. Further, the inhibition in assay [13] was found to be 3.77%; in [14], 1.32%; in assay [15] it was 3.02%; in assay [16] it was 1.56%; in assay [17], 2.97%; in [18], 3.5%. Further, the results for the inhibition in assay [19] and in assay [20] were 4.96% and 2.09%, respectively.
`NS(=O)(=O)c1ccc(N/N=C2\C(=O)Nc3ccc(Cl)cc32)cc1`: the inhibition in assay [1] came out at 5.28%; in assay [2] it was 3.58%; in assay [3] it was 5.68%; in assay [4], 2.65%; in assay [5], 6.01%; in assay [6] it was 3.85%. For the same compound, the inhibition was 5.8% in assay [7]; 4.2% in assay [8]; 7.86% in [9]; 0.31% in assay [10]; 2.29% in assay [11]; 3.76% in assay [12]. In addition, the inhibition in assay [13] worked out at 10.6%; in assay [14] it was 1.95%; in [15], 4.81%; in assay [16], 1.84%; in assay [17], 3.95%; in [18], 1.83%. In addition, the inhibition in [19] was 2.94%; in [20], 0.98%.
For `N#Cc1c(NC(=O)c2ccccc2F)sc2c1CCCC2`, the inhibition in assay [1] was 1.58%; in assay [2] it was -2.11%; in [3], -0.58%; in assay [4], -2.04%; in assay [5] it was -0.46%; in assay [6], -1.17%. Further, the inhibition in assay [7] was -0.91%; in assay [8], -0.74%; in assay [9], -0.83%; in [10], -0.67%; in assay [11], 0.92%; in [12], -0.61%. The inhibition in assay [13] is 0.55%; in assay [14] it was 0.59%; in [15] it was 1.03%; in assay [16], 0.77%; in assay [17], 2.33%; in assay [18], -0.49%. Besides, the inhibition in [19] was 0.67%; in assay [20] it was -0.24%.
